VACV mCherry inh: inhibitors of vaccinia virus infection (mCherry reporter signal); Vaccinia virus mCherry reporter infection, fluorescence; 310,000 compounds, 0.63% hits; Potency, µM (series often up to 36.5 µM), inactives show at the top dose activity change, negative = inhibition, usual class: inhibitors; calls by dose curve; tested in A549 cells; note: potency is the fitted concentration of half-maximal effect; nearly all actives have a fitted effect of over 35% in size
LmPK inhibitor: blocks Leishmania mexicana pyruvate kinase activity | Q27686 | purified LmPK, Kinase-Glo ATP luminescence, 1 h | Potency, µM (highest dose often 57.5 µM), for the others: top-dose activity change, negative = inhibition, hits mostly inhibitors | 290,000 compounds, 0.37% hits | AID 1721; note: potency is the fitted concentration of half-maximal effect
Target sequence (Q27686 whole entry, looked up): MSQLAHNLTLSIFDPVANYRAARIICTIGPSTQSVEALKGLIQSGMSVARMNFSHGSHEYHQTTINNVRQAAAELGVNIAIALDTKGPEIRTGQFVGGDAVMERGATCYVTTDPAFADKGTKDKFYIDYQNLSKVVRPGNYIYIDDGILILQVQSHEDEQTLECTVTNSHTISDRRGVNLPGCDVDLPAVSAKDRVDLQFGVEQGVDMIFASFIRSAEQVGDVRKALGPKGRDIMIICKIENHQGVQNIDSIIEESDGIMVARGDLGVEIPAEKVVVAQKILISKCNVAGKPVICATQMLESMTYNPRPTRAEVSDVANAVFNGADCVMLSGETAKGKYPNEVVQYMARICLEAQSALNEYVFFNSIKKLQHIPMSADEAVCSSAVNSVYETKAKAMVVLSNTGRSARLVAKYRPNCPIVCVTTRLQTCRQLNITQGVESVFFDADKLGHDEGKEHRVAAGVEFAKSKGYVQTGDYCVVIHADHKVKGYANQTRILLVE
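Pyruvate kinase activity monitored as ATP production (luciferase luminescence). Conditions: 0.1 nM enzyme, 0.5 mM PEP, 0.1 mM ADP, 1 h, RT; normalized against uninhibited and no-enzyme wells.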
Tb PYK inh: T. brucei pyruvate kinase inhibition | TbPYK enzyme, Kinase-Glo Plus ATP luminescence, 45 min | 410,000 compounds, 0.12% hits | AID 624173 | Potency, µM (doses to about 76.8 µM), for the others: at the top dose activity, negative = inhibition, actives largely listed as inhibitors | Q57TT1; note: potency is the fitted concentration of half-maximal effect; nearly all actives have a fitted effect of over 50% in size
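Quantitative HTS: titrated library compounds versus trypanosomal pyruvate kinase in TEA buffer (pH 7.2) containing KCl, MgCl2, BSA and Tween-20. Reactions were initiated with ADP, 130 uM final. Kinase-Glo Plus luminescence was read after 45 min at RT.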
HCMV antiviral: blocks human cytomegalovirus replication. activity change, negative = inhibition, % at 57.5 µM. 410,000 compounds, 4.5% hits. HFF cells, HCMV-luciferase reporter, 72 h; active compounds read low; in the data active = activity change below about -60%; inconclusive = no clear call, values can overlap the other calls; inactive = above about -39%
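Luciferase read-out from HCMV-luciferase-infected HFFs (MOI 1 PFU/cell) 72 h post infection at 37C; compounds added after 16 h cell attachment; activity normalized between buffer-only basal and Salinomycin (10uM) inhibitor controls.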
VACV Venus inh: inhibitors of vaccinia virus (Venus reporter). Potency, µM (top dose mostly 36.5 µM), for the others: at the highest dose activity change, negative = inhibition, most hits filed as inhibitors. AID 720580. Vaccinia virus Venus reporter expression, fluorescence. 330,000 compounds, 0.46% hits; calls by dose curve; tested in A549 cells; note: potency is the fitted concentration of half-maximal effect; nearly all actives have a fitted effect of over 30% in size
Active calls of the source: *; i = inactive; ? = inconclusive; . = no result shown; + = active, no number; [ ] = remark or other dose. Most compounds without a hit are left out; they make up all but 5% or so of the library. Unless noted, calls come from the whole dose curve; as a rule, active = well fitted curve in the direction sought with a large enough effect; inconclusive = small, poorly fitted or top-dose-only effect, or another doubt; inactive = no such curve, though single readings can be large; an effect the other way counts as inactive or inconclusive. % is set by controls: 0 for no effect and ±100 for the full control effect.

SMILES | VACV mCherry inh | LmPK inhibitor | Tb PYK inh | HCMV antiviral | VACV Venus inh
CCOC(=O)Cc1csc(NC(=O)c2ccc(C)cc2)n1 | -21% | -7% | -9% | -25 | -13%
O=C(CSc1nc2ccccc2c(=O)n1-c1ccccc1F)Nc1ccc2c(c1)CCC2 | -14% | 3% | 4% | -67* | -26%
CCOc1cc2nc(-c3ccc(OC)c(OC)c3)nc(N3CCOCC3)c2cc1OC | 11µM* | 3% | 1% | 53 | ?
CCCCn1c(-c2csc(CCC)c2)n[nH]c1=S | -2% | 22µM* | ? | -1 | 0%
O=C(N/N=C/c1cccnc1)c1[nH]ncc1Br | -10% | 18µM* | -13% | 52 | -3%
Cc1cc2nc(NCCCO)n(CC(=O)c3cc(C(C)(C)C)c(O)c(C(C)(C)C)c3)c2cc1C | ? | . | -7% | -13 | 10µM*
CC(C)(C)S(=O)N1C[C@@H]2CC(=O)C(CCO)=C2[C@H]1CCO (stereo partly specified) | . | . | . | 8 | .
CN(C)C(=O)Oc1ccc(-c2cn3cc(Cl)ccc3n2)cc1 | -2% | 13µM* | -11% | 79 | -10%
COc1ccc(NC(=O)c2cccnc2N2CCOCC2)cc1 | . | -1% | -1% | 25 | .
O=C(Nc1ccc(-c2noc(CCc3ccccc3)n2)cc1)c1ccco1 | ? | -23% | 1% | -88* | -20%
O=C(CNC(=O)c1ccc(Cl)cc1)OCC(=O)c1ccccc1 | -14% | 2% | -13% | -31 | -9%
Nc1nc(SCC(=O)N2CCCCC2)[nH]c(=O)c1NC(=O)c1cccs1 | -5% | -6% | -1% | -10 | 1%
CCCn1c2ccccc2c2cnn(CC(=O)N3CCCC(C)C3)c(=O)c21 (stereo unspecified) | i | . | -4% | -62* | -15%
CCOc1ccccc1N(CC)C(=O)c1cc2c(=O)n(CC)c3ccccc3c2s1 | ? | . | -9% | -70* | ?
CCC(=NCc1cc(OC)cc(OC)c1)c1c(O)n(C)c(=O)n(C)c1=O | . | 7% | -1% | -90* | .
CCS(=O)(=O)c1ncc(Cl)c(C(=O)Nc2ccccc2)n1 | ? | . | 6% | -103* | ?
CCOc1ccc(-c2[nH]ncc2-c2ccc(OC)c(OC)c2)c(O)c1 | . | 3% | 0% | ? | .
Cn1nc(-c2ccccc2)nc1-c1ccccc1 | -6% | . | 0% | 15 | -18%
Cc1ccc(-c2nnc(Nc3ccc(OC(F)(F)Cl)cc3)c3ccccc23)cc1S(=O)(=O)NC(C)(C)CO | ? | . | -2% | -95* | ?
CC1CCc2nc(NC(=O)C3CC3)sc2C1 (stereo unspecified) | . | -5% | -6% | 81 | -27%
CC(C)(C)C(=O)OC1=CN(Cc2ccccc2)S(=O)(=O)c2ccccc21 | 11µM* | . | 1% | -18 | ?
CC(=O)c1ccc(NC(=O)C2CCCN(C(=O)c3ccc(Cl)cc3)C2)cc1 (stereo unspecified) | -10% | 1% | 3% | -22 | -22%
CCn1c(-c2csc3ccccc23)n[nH]c1=S | -9% | 10µM* | ? | -39 | -21%
COc1ccc2nc(C)cc(Nc3ccc(N4CCN(C)CC4)cc3)c2c1 | ? | -2% | -3% | -102* | 10µM*
Oc1ccccc1C1CC(c2cccs2)=NC(c2ccc(Cl)cc2)N1 (stereo unspecified) | . | 3% | -5% | -70* | .
SMILES | VACV mCherry inh | LmPK inhibitor | Tb PYK inh | HCMV antiviral | VACV Venus inh
CCN(CC(=O)Nc1ccc(NC(C)=O)cc1)C(=O)c1cc([N+](=O)[O-])ccc1Sc1ccc(Cl)cc1 | . | . | 2% | 74 | .
O=C(Nc1ccccc1C(=O)OCn1nnc2ccccc2c1=O)c1ccco1 | -7% | -1% | 4% | -5 | -13%
c1cc(-c2cnc3cccnn23)c2cccnc2c1 | i | . | -3% | -69* | -21%
CN1CCN(C(=O)c2ccc3c(c2)N(Cc2cccc(Cl)c2)C(=O)c2ccccc2S3(=O)=O)CC1 | i | -5% | 3% | ? | -12%
Nc1cc2sc(-c3ccc(C(=O)O)cc3)nc2cc1Cl | -4% | 16µM* | ? | 2 | 2%
C[C@]12c3[nH]c4ccc(Cl)cc4c3CCN1C(=O)[C@@H](CC(=O)NCC13CC4CC(CC(C4)C1)C3)C[C@@H]2C(=O)N1CCCCC1 | 28µM* | . | 4% | -20 | ?
COc1cccc(-c2nn(C)c3sc(C(=O)N4CCN(c5cccc(C)c5)C(C)C4)cc23)c1 (stereo unspecified) | -6% | . | -5% | -15 | 1%
O=C(O)c1cnc(N2CCOCC2)nc1 | -14% | 4% | 2% | -32 | 3%
CCOc1ccc(NS(=O)(=O)c2ccc(NC(=S)NC(C)=O)cc2)cc1 | i | 9% | 1% | -62* | -10%
Cc1ccc2nc3sc(C(=O)N4CCCc5ccccc54)c(N)c3cc2c1 | . | 0% | -5% | -90* | .
COc1ccc2[nH]c(-c3cccc(F)c3)cc(=O)c2c1 | ? | -1% | 0% | -62* | ?
COc1cc(C2c3cc4c(cc3OC(NNC(N)=S)C2C)OCO4)cc(OC)c1OC (stereo unspecified) | 2.8µM* | . | -14% | -81* | ?
O=C(Nc1ccccc1N1CCCCC1)c1ccc(F)cc1 | i | 2% | -14% | -25 | -13%
COc1cc(/C=C/C(=O)OCc2c(C)noc2C)ccc1OC(F)F | . | -1% | 1% | 12 | .
CCC(=O)C1=C(c2ccc(F)cc2)N(C(=O)CC)n2c(nnc2-c2ccc(OC)cc2)S1 | -25% | . | -4% | 5 | -22%
Cc1ccc(S(=O)(=O)N2CCN(CC(=O)Nc3ccc(N4CCOCC4)cc3)CC2)cc1C | ? | 3% | 4% | -27 | -9%
CCOC(=O)C(CCCOc1ccc(C(C)CC)cc1)C(=O)OCC (stereo unspecified) | -8% | 8% | 4% | 18 | 6%
C#CCN(Cc1ccc(OC)cc1)S(=O)(=O)C=C | ? | . | . | . | 28µM*
O=C1CN(CCN2CC(=O)N(Cc3ccccc3)C(=O)C2)CC(=O)N1Cc1ccccc1 | -9% | . | 3% | -26 | -15%
Cc1c(Cl)cccc1NC(=O)N1CCCN(c2nc(-c3ccccc3)ns2)CC1 | -28% | 1% | -4% | -70* | -3%
O=C(CNc1cccc(C(F)(F)F)c1)Nc1cccc(S(=O)(=O)N2CCCC2)c1 | . | . | -5% | ? | .

Compound activity as filed in PubChem.
